# In PubChem BioAssay (NCI):
# This is part of a sample that, as a whole, favours compounds with a hit. Of some 83,000 tested, about 20% had one in any assay.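 For each line, cells grew in 96-well plates with the test compound present at a single concentration for 48 hours.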 Values without a mark were called inactive. The source made the active and inactive calls.
# System: HOP-62 NSCLC
# Test: NCI-60 one-dose screen, 48 h (100 = growth as untreated, 0 = no growth, -100 = all killed)
# Details: 10 µM
# Procedure: Growth inhibition of the HOP-62 human Non-Small Cell Lung tumor cell line is measured as a screen for anti-cancer activity. Cells are grown in 96 well plates and exposed to the test compound for 48 hours. Compounds are tested at a single concentration, which is 10^-5 M for most compounds. The reported endpoint is percent growth (GI% or GIPRCNT), where numbers from 0 - 100% represent growth inhibition, and numbers from -100% - 0 represent cell death. For example, a value of 40 represents 60% growth inhibition. A value of 0 means no net growth occurred over the course of the experiment. A value of -40 indicates 40% of cells at the beginning of the experiment died by the end of the experiment. A value of -100 means all cells are dead at the end of the experiment.
# NCI-60 Human Tumor Cell Lines Screen was performed using the standard one-dose NCI protocol, which is described in more detail at https://dtp.cancer.gov/discovery_development/nci-60/default.htm.
# Compounds with GIPRCNT values below 10 were considered active. Activity score was based on GIPRCNT using the following formula: […]
# Score is 0 for GIPRCNT values of 100 or above, 50 for GIPRCNT values of 0, and 100 for GIPRCNT values of -100.
row,SMILES,growth
1,O=C1CC(=O)N(C(=O)c2nn(-c3ccc(Cl)cc3)cc2O)N1,38.8%
2,Cc1ccc(NCCN(C)CC(C)O)c2c(=O)c3ccc(Cl)cc3sc12 (stereo not given),87.1%
3,COc1cc(C(=O)/C=C/c2c[nH]c3ccccc23)cc(OC)c1OC,41.1%
4,C[n+]1c2ccccc2nc2ccccc21,-18.8% (active)
5,O[C@@H]1CO[C@H]2[C@@H]1OC[C@@H]2O,107%
6,Cc1ccc(/C=C2/C(=O)N(C)c3ccc(S(=O)(=O)Nc4ccc(C(C)(C)C)cc4)cc32)s1,24.8%
7,Cc1ccc(/C=C/C(=O)C(=O)/C=C/c2ccc(C)cc2)cc1,109%
8,O=S(=O)(Oc1ccc(-c2ccc3sccc3c2)cc1)c1ccc(F)cc1,111%
9,COC1=CC(=O)OC(c2ccc(OC)cc2)C1 (stereo not given),105%
10,CCOC(=O)c1cc(C(=O)c2cc(OC)c(OC)c(OC)c2)n2c1ccc1c3cccnc3ccc12,61.9%
11,Cc1c(Cl)cccc1NC(=O)CN1CCOCC1,93%
12,CC1OC2CC(=O)OC2C2=C1C(=O)c1c(O)c3c(c(O)c1C2=O)C1CC(O)C3(O)C(C)O1 (stereo not given),-49.5% (active)
13,O=C(O)c1ccc(-n2cc(CNc3ccc(Oc4ccccc4)cc3)c(-c3ccccc3)n2)cc1,122%
14,C=CCSC(CC)(CC)C(=O)NC,102%
15,COc1ccc(C(=O)N2C=Cc3ccccc3C2C#N)cc1 (stereo not given),89.4%
16,COc1cc(-c2nn(-c3cccc(NC(=O)NCCNC(=O)c4cccc(C(F)(F)F)c4)c3)cc2-c2ccncc2)ccc1Cl,59.6%
17,COc1ccc(/C=C/c2nnc(/C=C/c3ccc(OC)c(OC)c3)o2)cc1OC,35.3%
18,CS(=O)(=O)c1nccc(-c2c(-c3ccc(OCCc4ccccc4)cc3)nc3sccn23)n1,104%
19,CCOC(=O)/C(=C(\C)N)C1CC(=O)NC1=O (stereo not given),107%
20,COc1cccc(CNc2cccc3cn[nH]c23)c1O,95.3%

row,SMILES,growth
1,O=C(CNc1nnc(-c2cccnc2SCc2ccccc2)s1)Nc1nc(Cl)cc(Cl)n1,95.4%
2,CN(C)c1ncnc2c1nnn2C1OC(CO)C(O)C1O (stereo not given),32.7%
3,OCCn1cccn1,104%
4,CC(=O)N[C@H](C(=O)N[C@@H](CCCNC(=N)N)C(=O)N[C@@H](CCCCN)C(=O)N[C@@H](CCCNC(=N)N)C(=O)N[C@]1(C)CCCCCC/C=C\CCC[C@@](C)(C(=O)N[C@@H](CCCNC(=N)N)C(=O)N[C@@H](CCC(=O)O)C(=O)N[C@@H](CC(C)C)C(=O)N[C@H](C(=O)N[C@@H](CCC(=O)O)C(N)=O)C(C)C)NC(=O)[C@H](CCC(N)=O)NC(=O)[C@H](CC(C)C)NC(=O)[C@H](CC(C)C)NC(=O)[C@H](CCCNC(=N)N)NC(=O)[C@H](CCCNC(=N)N)NC(=O)[C@H](CC(C)C)NC1=O)C(C)C,-31.5% (active)
5,COc1ccc(C(c2ccc(OCCN(C)C)cc2)c2cc3ccccc3c3ccccc23)cc1 (stereo not given),92.5%
6,O=C(NCCNC(=O)c1ccc(F)cc1)Nc1ccc(-n2cc(-c3ccncc3)c(-c3ccc(Cl)c(O)c3)n2)cc1,22.9%
7,CC(=O)N[C@H](C(=O)N[C@@H](CCCNC(=N)N)C(=O)N[C@@H](CCCCN)C(=O)N[C@@H](CCCNC(=N)N)C(=O)NC(C(=O)N[C@@H](CC(C)C)C(=O)N[C@@H](CCCNC(=N)N)C(=O)N[C@@]1(C)CCC/C=C\CCC[C@@](C)(C(=O)N[C@@H](CCCNC(=N)N)C(=O)N[C@@H](CCC(=O)O)C(=O)N[C@@H](CC(C)C)C(=O)N[C@H](C(=O)N[C@@H](CCC(=O)O)C(N)=O)C(C)C)NC(=O)[C@H](CCC(N)=O)NC(=O)[C@H](CC(C)C)NC(=O)[C@H](CC(C)C)NC1=O)[C@@H](C)O)C(C)C (stereo not given in full),-43.1% (active)
8,COc1ccc(-c2cc(-c3ccc(Cl)cc3)nc(SCCCCCCC(=O)NO)n2)cc1OC,62.4%
9,O=C1OC(C(Cl)(Cl)Cl)OC1C(Cl)(Cl)Cl (stereo not given),121%
10,COc1cc2cc(Oc3ccc(NC(=O)c4cccc(C(F)(F)F)c4)cc3)c(C)nc2cc1OC,87.1%
11,CCOC(=O)c1cc(C(=O)c2cc(OC)c(OC)c(OC)c2)n2nc(C)ccc12,51.2%
12,C(=N\Nc1ncnc2sc3c(c12)CCNC3)/c1cccc2ccccc12,79.9%
13,C=CCn1c(SCC(=O)Nc2ccc(C(=O)/C=C/c3cc(OC)c(OC)c(OC)c3)cc2)nnc1-c1cc(-c2ccc(Cl)cc2)nc2ccccc12,97.5%
14,CCOC(=O)N/N=C/c1ccc(OC)c(OC)c1,112%
15,O=[N+]([O-])c1cc(Cl)cc(Cl)c1O,91.5%
16,COc1cc(/C=C2\CCCC3=C2NC(N)=NC3c2cc(OC)c(OC)c(OC)c2)cc(OC)c1OC (stereo not given),17.8%
17,N#CC1=C(N)Oc2cc(N)ccc2C1c1cccnc1 (stereo not given),92.7%
18,CCn1c(SC/C(=N/O)c2ccccc2)nnc1-c1ccccc1,111%
19,CN(C)CCC1(c2ccccc2)CCN(C)C1=O (stereo not given),96.9%
20,CC[C@@H](C(=O)[C@H](C)[C@H](O)[C@@H](C)[C@H]1O[C@H]([C@@H](CC)C(=O)O)CC[C@H]1C)C1O[C@]2(C=C[C@@H](O)[C@]3(CC[C@@](C)([C@H]4CC[C@](O)(CC)[C@H](C)O4)O3)O2)[C@H](C)C[C@@H]1C (stereo not given in full),36.9%
